# The list is not random: actives were taken first. Their share in the collection is about 3.1%.
# ERAP1 inh: ERAP1 (human) enzyme inhibition; Q9NZ08; inhibition, % at 10.7 µM; actives 0.15% (n = 340,000); recombinant ERAP1, Leu-AMC fluorescence, 60 min;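 active = mean replicate inhibition of at least 30%, or all replicates individually reaching that 30% level; inactive = mean below 30% and not every replicate reaching it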;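 also: 0% = neutral control wells and 100% = L-leucinethiol positive control wells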
# SIRT5 block: inhibitors of human sirtuin-5 desuccinylase. Purified SirT5, succinyl-peptide AMC, trypsin-coupled fluorescence. AID 652115. Q9NXA8. actives 1.1% (n = 330,000). inhibition, % at 15 µM; in the data active = inhibition above about 15%
# Target sequence (Q9NXA8 whole entry, looked up): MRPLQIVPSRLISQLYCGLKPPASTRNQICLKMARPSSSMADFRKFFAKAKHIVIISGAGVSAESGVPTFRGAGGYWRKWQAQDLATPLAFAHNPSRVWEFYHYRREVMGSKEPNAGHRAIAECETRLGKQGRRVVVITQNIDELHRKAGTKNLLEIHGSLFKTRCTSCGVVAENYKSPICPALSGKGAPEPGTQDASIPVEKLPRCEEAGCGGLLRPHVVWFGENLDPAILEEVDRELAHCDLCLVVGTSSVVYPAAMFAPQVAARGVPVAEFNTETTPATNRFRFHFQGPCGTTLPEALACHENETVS
# CASP6 VEID inh: inhibitors of human caspase-6. actives 0.53% (n = 350,000). inhibition, % at 12.5 µM. AID 686996. P55212. purified caspase-6, Z-VEID-R110 cleavage fluorescence;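 active = mean inhibition across replicates at least about 35%, with every replicate also reaching that limit, limit read from the data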;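 also: 0% = median of neutral control wells and 100% = no fluorescence left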
# FGF22 binding: binders of recombinant human FGF22 by thermal shift; Q9HCT0; SYPRO orange fluorescence; percent of sucrose octasulfate shift, DMSO zero; activity (Tm shift, normalised), % at 9.99 µM; actives 1.5% (n = 340,000); AID 651658;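 active = mean Tm shift, scaled 0 neutral to 100 positive control, at about 1.3% or above, every replicate too, limit read from the data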
# Target sequence (Q9HCT0 whole entry, looked up): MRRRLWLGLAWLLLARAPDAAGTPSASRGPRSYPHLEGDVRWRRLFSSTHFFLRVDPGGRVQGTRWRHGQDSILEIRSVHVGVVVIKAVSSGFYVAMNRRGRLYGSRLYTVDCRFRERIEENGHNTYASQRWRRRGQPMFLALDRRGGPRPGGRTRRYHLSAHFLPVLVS
# CASP1 counter: caspase-1 (human) inhibition counter-screen; shares compounds with CASP6 VEID inh; 100 tested, under 10 active; purified caspase-1, Z-YVAD-R110 cleavage fluorescence; activity change, negative = inhibition, % at 35 µM; AID 743289;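 active = compounds lowering fluorescence whose fitted half-maximal concentration is no more than twice their top tested dose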
# Numbers without * were called inactive; nt = not tested or not shown.
SMILES,ERAP1 inh,SIRT5 block,CASP6 VEID inh,FGF22 binding,CASP1 counter
CCNC(=O)C[C@H]1CC[C@@H]2[C@H](COC[C@H](O)CN2S(=O)(=O)c2ccccc2F)O1,-1,2,-101,-1,nt
Cc1cccc(S(=O)(=O)N(C)C[C@H]2OCc3ccccc3-c3c(n(C)c4ccccc34)C(=O)N([C@@H](C)CO)C[C@H]2C)c1,1,5,-2,0,nt
CC(C)CC#Cc1cnc2c(c1)C(=O)N([C@@H](C)CO)C[C@@H](C)[C@H](CN(C)C(=O)CCN1CCCCC1)O2,2,-1,1,0,nt
O=c1oc(-c2ccccc2)nc2sc3c(c12)CCC3,1,-8,72*,0,-4
COc1ccc(S(=O)(=O)N[C@@H]2CC[C@H](CC(=O)O)O[C@H]2CO)cc1,2,-1,-1,0,nt
COc1ccc(NC(=O)N(C)C[C@@H]2Oc3ccc(NS(=O)(=O)c4cn(C)cn4)cc3CC(=O)N([C@H](C)CO)C[C@@H]2C)cc1,4,3,1,0,nt
O=C(NCC1CC1)[C@H]1[C@H](CO)[C@H]2Cn3c(ccc(-c4ccccc4F)c3=O)[C@@H]1N2Cc1cccnc1,-1,-2,-2,0,nt
CC1=CC(C)(C)N(C(=O)CCl)c2ccccc21,1,-2,1,43,nt
CN(CC(=O)Nc1ccccc1Cl)C(=O)COC(=O)c1ccc([N+](=O)[O-])s1,0,3,99*,0,-4
CCCCN(C(=O)c1cccc(-n2cccc2)c1)c1c(N)n(Cc2ccccc2)c(=O)[nH]c1=O,-1,0,57*,nt,-1
COc1ccc(C(=O)OCC(=O)Nc2ncc([N+](=O)[O-])s2)cc1OC,1,6,57*,0,-2
C[C@@H]1CCCCO[C@H](CN(C)S(=O)(=O)c2ccc(F)cc2)[C@H](C)CN([C@H](C)CO)C(=O)c2cc(NC(=O)Nc3ccc(F)cc3)ccc2O1,nt,nt,nt,0,nt
O=C(O)Cc1ccc(-n2cccc2)cc1,1,11,70*,42,-1
O=C(c1cccc(-n2cccc2)c1)N1CCN(S(=O)(=O)c2ccccc2)CC1,-1,3,51*,0,3
O=C1CN(C(=O)COC(=O)c2ccc([N+](=O)[O-])s2)c2ccccc2N1,nt,nt,nt,nt,-1
CN(CC(=O)Nc1ccccc1Cl)C(=O)c1cccc(-n2cccc2)c1,0,-1,0,0,nt
O=C(NCC[C@H]1CC[C@@H](NS(=O)(=O)c2cccc(F)c2)[C@H](CO)O1)C1CCOCC1,0,-2,-4,0,nt
O=C1Cc2ccccc2C(=O)N1,-3,3,99*,0,-7
Oc1cc(NCCc2cccnc2)cc2cccnc12,7,-5,49*,0,5
C[C@H]1CN([C@@H](C)CO)C(=O)Cc2cc(NC(=O)C3CCCCC3)ccc2O[C@H]1CN(C)Cc1ccc2c(c1)OCO2,0,5,3,0,nt
Nc1cc2nn(-c3ccccc3)nc2cc1Cl,1,-5,98*,0,2
C[C@H](CO)N1C[C@H](C)[C@H](CN(C)Cc2ccc(C(F)(F)F)cc2)Oc2ccc(NC(=O)CCC(F)(F)F)cc2CC1=O,1,5,2,0,nt
COc1ccc2c3c([nH]c2c1)[C@H](CO)N(Cc1ccccn1)CC31CN(C(C)=O)C1,nt,nt,nt,0,nt
CCCSC1=N/C(=C\c2ccc([N+](=O)[O-])o2)C(=O)S1,11,4,75*,0,-9
C[C@@H]1CN([C@@H](C)CO)C(=O)Cc2cc(NS(=O)(=O)c3ccccc3)ccc2O[C@H]1CN(C)C,2,-1,-1,0,nt
SMILES,ERAP1 inh,SIRT5 block,CASP6 VEID inh,FGF22 binding,CASP1 counter
COc1ccc(OC)c(Nc2cc3ccccc3c(=O)[nH]2)c1,3,nt,99*,-1,23
NS(=O)(=O)c1ccc(NC(=O)COC(=O)c2ccc([N+](=O)[O-])s2)cc1,3,3,92*,0,4
CCOC(=O)[C@H](Cc1c[nH]c2ccccc12)NC(=O)CN=[N+]=[N-],0,-4,38*,0,-1
CC1(C)CC(=O)C2=C(C1)c1c(ccc3ccccc13)NC2c1ccc(C(=O)O)cc1 (stereo not given),2,-26,-1,0,nt
CCOc1ccc2nc3cc(NCc4ccc(OC)cc4)ccc3c(N)c2c1,-3,-5,73*,nt,3
O=C(O)CCc1ccc(-c2ccc(Br)cc2)n1CC(=O)O,3,3,47*,0,10
CN(CC(=O)Nc1c(Cl)cccc1Cl)C(=O)c1cccc(-n2cccc2)c1,-1,3,42*,nt,3
O=C(C[C@H]1CC[C@H](NC(=O)Nc2ccc3c(c2)OCO3)[C@H](CO)O1)NCc1ccc(F)cc1,-3,0,-13,0,nt
COc1ccccc1NC(=O)COC(=O)c1ccc([N+](=O)[O-])s1,3,23*,87*,0,0
O=C(CCO)c1ccc(O)cc1,nt,nt,75*,0,0
Cc1cc(C)nc(NS(=O)(=O)c2ccc(Br)s2)c1,-1,-1,7,0,nt
C[C@@H]1CN([C@H](C)CO)C(=O)c2cc(NS(C)(=O)=O)ccc2O[C@@H]1CN(C)C(=O)Nc1ccc(C(F)(F)F)cc1,-4,4,2,-1,nt
COc1cc(C(=O)NCCc2cc3c(OC)ccc(OC)c3[nH]c2=O)cc(OC)c1OC,-3,0,-3,0,nt
Cn1c(=O)c2c(ncn2Cc2ccc(O)c([N+](=O)[O-])c2)n(C)c1=O,4,0,2,0,nt
COc1ccc(NC(=O)Nc2ccc3c(c2)C(=O)N([C@H](C)CO)C[C@@H](C)[C@H](CN(C)S(=O)(=O)c2cn(C)cn2)O3)cc1,2,4,0,0,nt
O=c1c(CO)cc(CO)cc(CO)c1O,-1,4,71*,0,0
Cc1cc(C)cc(NC(=O)COC(=O)CCCC2=NS(=O)(=O)c3ccccc3N2)c1,-2,2,nt,0,nt
COc1ccc(S(=O)(=O)Nc2cc(Sc3ncn[nH]3)c(O)c3ccccc23)cc1,nt,nt,nt,nt,3
Nc1c(O)cccc1C(=O)O,-1,-5,56*,-1,4
Cc1cccc(NC(=O)c2cccc(NC(=O)c3ccco3)c2)c1,3,3,3,0,nt
C[C@@H]1CCCCO[C@H](CN(C)C(=O)Nc2ccc(F)cc2)[C@@H](C)CN([C@@H](C)CO)C(=O)c2cc(NC(=O)Nc3ccc(C(F)(F)F)cc3)ccc2O1,-2,0,-1,1,nt
C[C@H](O)C#Cc1ccc2c(c1)O[C@H](CN(C)C(=O)c1ccccc1)[C@H](C)CN([C@@H](C)CO)S2(=O)=O,-2,-3,0,0,nt
Cc1ccc(C)c(NC(=O)CN(C)C(=O)c2cccc(-n3cccc3)c2)c1,-3,2,59*,nt,-1
O=S(=O)(O)c1cc(O)c2cc(Nc3ccccc3)ccc2c1,43*,nt,80*,1,13
Cc1[nH]nc(S(=O)CC(=O)O)c1[N+](=O)[O-] (stereo not given),-1,3,41*,0,9
CN1c2ccc(-c3cccc(F)c3)cc2[C@@H]2[C@@H](CCN2C(=O)c2ccc3c(c2)OCO3)[C@@H]1CO,-1,8,-2,0,nt
COc1ccc([N+](=O)[O-])cc1NC(=O)CCS(=O)(=O)c1ccc(Br)cc1,-3,-5,31,0,-2

# Assay outcomes (PubChem)
